Our source for the binding signal values is paper PMC7862700, “An all-to-all approach to the identification of sequence-specific readers for epigenetic DNA modifications on cytosine”.

What all share (assay): DAPPL (digital affinity profiling via proximity ligation, sequencing); 10 mM Tris-HCl pH 7.5, 50 mM NaCl, 1 mM DTT, 4% glycerol, room temperature, 30 min; GST-TFs on glutathione beads, 16-mer random dsDNA library, 0.1% formaldehyde crosslink after washing; high values mean tight binding
What all share (conditions): protein: recombinant; tags: N-terminal GST; dsDNA, one strand shown

One assay has as its target T1, FLI1 (Homo sapiens, UniProt Q01543 1-452).
T1 sequence: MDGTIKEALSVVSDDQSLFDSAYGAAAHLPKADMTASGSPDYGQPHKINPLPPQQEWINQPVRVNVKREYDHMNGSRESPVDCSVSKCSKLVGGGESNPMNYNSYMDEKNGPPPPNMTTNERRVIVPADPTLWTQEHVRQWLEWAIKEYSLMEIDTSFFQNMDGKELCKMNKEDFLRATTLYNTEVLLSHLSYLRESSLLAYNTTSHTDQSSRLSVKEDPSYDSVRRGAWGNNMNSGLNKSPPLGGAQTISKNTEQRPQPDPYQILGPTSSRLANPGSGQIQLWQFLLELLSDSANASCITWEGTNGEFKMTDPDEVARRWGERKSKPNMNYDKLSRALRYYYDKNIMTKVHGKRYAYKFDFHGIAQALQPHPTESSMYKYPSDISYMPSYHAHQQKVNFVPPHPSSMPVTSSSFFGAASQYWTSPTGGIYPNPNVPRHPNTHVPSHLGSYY
A digest of the protocol:
(§1)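 Binding signal is defined as a hexamer's read frequency for one factor over its frequency for the tag-only sample. To obtain reads, GST-fused human transcription factors were expressed in yeast, captured on glutathione beads, barcoded with DNA and pooled with that sample. Pools met 200 nmole of a 16-mer random double-stranded DNA library in Tris/NaCl/DTT/glycerol buffer for 30 min at room temperature before washing, 0.1% formaldehyde crosslinking, proximity ligation (BsaI/T4 ligase, 1 h, 37 °C), PCR and Illumina NextSeq500 sequencing.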

For another assay, the target named is T2, ELK1 (Homo sapiens, UniProt P19419 1-428).
T2 sequence: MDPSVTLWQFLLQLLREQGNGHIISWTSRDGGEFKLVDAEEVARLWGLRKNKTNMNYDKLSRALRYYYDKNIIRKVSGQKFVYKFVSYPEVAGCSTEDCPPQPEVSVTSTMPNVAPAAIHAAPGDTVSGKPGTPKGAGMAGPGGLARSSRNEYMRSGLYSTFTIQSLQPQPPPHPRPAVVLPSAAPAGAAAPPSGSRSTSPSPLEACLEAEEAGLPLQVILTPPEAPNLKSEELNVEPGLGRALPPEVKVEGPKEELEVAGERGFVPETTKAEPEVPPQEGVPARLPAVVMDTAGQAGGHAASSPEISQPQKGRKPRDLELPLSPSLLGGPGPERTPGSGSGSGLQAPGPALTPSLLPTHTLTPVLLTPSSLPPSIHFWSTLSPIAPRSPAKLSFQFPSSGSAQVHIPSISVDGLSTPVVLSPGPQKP
The essentials: as §1

A further assay concerns the target T3, GABPA (Homo sapiens, UniProt Q06546 1-454).
T3 sequence: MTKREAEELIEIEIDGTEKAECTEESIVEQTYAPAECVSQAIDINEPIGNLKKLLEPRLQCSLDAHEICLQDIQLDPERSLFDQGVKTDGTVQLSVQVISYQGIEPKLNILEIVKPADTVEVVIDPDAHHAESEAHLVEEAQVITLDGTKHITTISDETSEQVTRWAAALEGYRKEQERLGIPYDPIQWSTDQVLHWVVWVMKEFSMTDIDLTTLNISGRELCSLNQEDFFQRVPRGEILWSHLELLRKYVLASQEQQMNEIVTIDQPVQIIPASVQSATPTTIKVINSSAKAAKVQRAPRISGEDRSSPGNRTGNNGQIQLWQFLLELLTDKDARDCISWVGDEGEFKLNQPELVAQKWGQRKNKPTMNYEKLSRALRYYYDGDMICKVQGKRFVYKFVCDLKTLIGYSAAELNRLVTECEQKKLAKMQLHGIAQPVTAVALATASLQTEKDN
The essentials: as §1

In the next assay the target is T4, ERG (Homo sapiens, UniProt P11308 1-479).
T4 sequence: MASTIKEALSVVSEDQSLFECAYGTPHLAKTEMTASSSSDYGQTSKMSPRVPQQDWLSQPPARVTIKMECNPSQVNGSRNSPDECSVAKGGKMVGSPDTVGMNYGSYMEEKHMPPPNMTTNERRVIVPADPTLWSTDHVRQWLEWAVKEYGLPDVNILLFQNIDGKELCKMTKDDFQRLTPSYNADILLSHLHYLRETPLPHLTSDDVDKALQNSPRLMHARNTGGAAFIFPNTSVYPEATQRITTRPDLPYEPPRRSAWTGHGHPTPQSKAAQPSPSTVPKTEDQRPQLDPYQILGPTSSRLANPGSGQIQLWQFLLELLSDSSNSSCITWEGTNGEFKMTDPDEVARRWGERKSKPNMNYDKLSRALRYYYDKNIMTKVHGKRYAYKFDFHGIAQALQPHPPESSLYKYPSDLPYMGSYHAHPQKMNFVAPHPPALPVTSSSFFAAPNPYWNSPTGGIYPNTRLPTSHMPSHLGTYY
The essentials:
as §1

Another assay deals with ELF1 (Homo sapiens, UniProt P32519 1-619). The essentials: as §1
In the next assay the target is T5, EHF (Homo sapiens, UniProt Q9NZC4 1-300).
T5 sequence: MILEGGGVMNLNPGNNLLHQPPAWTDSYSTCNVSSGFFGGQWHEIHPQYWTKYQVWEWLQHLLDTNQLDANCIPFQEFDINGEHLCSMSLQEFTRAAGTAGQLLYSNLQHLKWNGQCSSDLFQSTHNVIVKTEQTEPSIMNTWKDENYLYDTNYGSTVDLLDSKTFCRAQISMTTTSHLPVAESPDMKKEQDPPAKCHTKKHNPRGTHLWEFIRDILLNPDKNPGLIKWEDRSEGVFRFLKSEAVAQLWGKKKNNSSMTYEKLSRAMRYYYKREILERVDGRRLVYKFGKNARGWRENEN
A digest of the protocol:
as §1

The target in a further assay is SPI1 (Homo sapiens, UniProt P17947 1-270). The essentials:
as §1

Another assay addresses SPIB (Homo sapiens, UniProt Q01892 1-262). The essentials:
as §1

For a further assay, the target named is T6, ELK3 (Homo sapiens, UniProt P41970 1-407).
T6 sequence: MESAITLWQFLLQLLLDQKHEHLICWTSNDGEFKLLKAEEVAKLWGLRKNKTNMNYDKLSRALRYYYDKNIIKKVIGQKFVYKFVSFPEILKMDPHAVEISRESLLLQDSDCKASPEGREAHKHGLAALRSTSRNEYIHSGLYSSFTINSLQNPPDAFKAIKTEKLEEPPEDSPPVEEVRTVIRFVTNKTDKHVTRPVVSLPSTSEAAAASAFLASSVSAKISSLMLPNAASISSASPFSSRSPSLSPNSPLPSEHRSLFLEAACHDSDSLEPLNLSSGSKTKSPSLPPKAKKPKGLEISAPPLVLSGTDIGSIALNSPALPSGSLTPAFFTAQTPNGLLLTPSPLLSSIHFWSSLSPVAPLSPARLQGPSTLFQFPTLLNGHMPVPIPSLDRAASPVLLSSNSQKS
A digest of the protocol:
as §1

Another assay addresses T7, FEV (Homo sapiens, UniProt Q99581 1-238).
T7 sequence: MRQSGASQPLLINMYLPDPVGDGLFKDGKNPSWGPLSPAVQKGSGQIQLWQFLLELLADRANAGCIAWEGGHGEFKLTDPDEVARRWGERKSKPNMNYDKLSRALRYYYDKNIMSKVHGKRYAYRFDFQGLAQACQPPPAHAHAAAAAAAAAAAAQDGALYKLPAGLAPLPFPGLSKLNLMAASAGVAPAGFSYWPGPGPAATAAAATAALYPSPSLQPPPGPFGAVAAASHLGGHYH
The essentials:
as §1

A further assay addresses ETV5 (Homo sapiens, UniProt P41161 1-510). A digest of the protocol:
as §1

In the next assay the target is T8, SPIC (Homo sapiens, UniProt Q8N5J4 1-248).
T8 sequence: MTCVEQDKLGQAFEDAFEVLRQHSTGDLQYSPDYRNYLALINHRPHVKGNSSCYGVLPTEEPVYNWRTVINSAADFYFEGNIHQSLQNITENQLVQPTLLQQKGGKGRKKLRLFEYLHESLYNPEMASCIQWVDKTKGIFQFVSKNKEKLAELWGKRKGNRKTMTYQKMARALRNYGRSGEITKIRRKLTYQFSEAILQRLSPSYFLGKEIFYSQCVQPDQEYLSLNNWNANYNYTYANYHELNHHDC
A digest of the protocol: as §1

In a further assay the target is ELF4 (Homo sapiens, UniProt Q99607 1-663). The essentials: as §1
The next assay concerns the target T9, ELK4 (Homo sapiens, UniProt P28324-2 1-405).
T9 sequence: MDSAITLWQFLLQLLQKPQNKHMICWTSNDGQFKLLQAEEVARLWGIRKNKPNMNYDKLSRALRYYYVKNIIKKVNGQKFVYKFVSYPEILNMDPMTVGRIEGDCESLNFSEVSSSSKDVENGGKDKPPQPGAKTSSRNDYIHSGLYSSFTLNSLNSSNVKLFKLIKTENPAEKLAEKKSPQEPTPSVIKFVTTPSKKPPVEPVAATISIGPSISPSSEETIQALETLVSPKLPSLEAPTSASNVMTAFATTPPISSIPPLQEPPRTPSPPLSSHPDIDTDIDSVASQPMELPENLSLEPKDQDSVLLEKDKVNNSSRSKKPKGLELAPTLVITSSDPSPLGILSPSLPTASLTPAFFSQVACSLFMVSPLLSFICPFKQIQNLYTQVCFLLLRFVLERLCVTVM
The essentials:
as §1

In another assay the target is T10, ETV2 (Homo sapiens, UniProt O00321 1-342).
T10 sequence: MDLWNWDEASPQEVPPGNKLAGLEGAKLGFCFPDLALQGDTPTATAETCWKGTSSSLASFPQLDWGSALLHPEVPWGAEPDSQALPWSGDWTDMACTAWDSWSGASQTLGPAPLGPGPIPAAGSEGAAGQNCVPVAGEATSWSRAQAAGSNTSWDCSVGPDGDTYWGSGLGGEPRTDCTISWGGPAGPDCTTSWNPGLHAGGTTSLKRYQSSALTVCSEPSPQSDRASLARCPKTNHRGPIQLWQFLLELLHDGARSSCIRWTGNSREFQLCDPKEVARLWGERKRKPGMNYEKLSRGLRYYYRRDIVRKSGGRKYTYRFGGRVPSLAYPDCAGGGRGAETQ
A digest of the protocol:
as §1

In another assay the target is T11, ELF3 (Homo sapiens, UniProt P78545 1-371).
T11 sequence: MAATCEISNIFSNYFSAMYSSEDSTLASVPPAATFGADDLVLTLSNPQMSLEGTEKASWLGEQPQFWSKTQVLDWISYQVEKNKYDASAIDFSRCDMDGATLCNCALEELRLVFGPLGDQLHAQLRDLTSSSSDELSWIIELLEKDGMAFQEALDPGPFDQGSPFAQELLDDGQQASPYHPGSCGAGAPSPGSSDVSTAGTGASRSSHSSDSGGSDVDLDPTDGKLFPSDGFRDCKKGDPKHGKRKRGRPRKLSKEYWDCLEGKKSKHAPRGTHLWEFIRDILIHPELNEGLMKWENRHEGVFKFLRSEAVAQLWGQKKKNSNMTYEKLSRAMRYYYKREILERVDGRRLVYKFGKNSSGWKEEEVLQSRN
The essentials:
as §1

The target in a further assay is ETV1 (Homo sapiens, UniProt P50549 1-477). The essentials: as §1
Chain of ETV1 (P50549 whole entry): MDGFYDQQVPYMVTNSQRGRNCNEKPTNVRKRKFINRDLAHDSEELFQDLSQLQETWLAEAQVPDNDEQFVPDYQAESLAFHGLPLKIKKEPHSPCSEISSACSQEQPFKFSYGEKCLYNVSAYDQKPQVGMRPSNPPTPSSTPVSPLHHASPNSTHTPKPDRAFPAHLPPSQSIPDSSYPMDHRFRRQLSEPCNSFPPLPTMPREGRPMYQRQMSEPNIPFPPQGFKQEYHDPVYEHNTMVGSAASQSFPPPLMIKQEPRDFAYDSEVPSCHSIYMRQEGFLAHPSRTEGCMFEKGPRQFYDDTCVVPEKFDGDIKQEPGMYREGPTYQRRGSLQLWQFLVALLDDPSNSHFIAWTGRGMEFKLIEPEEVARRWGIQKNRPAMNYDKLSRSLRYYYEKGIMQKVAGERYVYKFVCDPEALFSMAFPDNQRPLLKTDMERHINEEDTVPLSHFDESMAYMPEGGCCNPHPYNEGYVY

Chain of ETV5 (P41161 whole entry): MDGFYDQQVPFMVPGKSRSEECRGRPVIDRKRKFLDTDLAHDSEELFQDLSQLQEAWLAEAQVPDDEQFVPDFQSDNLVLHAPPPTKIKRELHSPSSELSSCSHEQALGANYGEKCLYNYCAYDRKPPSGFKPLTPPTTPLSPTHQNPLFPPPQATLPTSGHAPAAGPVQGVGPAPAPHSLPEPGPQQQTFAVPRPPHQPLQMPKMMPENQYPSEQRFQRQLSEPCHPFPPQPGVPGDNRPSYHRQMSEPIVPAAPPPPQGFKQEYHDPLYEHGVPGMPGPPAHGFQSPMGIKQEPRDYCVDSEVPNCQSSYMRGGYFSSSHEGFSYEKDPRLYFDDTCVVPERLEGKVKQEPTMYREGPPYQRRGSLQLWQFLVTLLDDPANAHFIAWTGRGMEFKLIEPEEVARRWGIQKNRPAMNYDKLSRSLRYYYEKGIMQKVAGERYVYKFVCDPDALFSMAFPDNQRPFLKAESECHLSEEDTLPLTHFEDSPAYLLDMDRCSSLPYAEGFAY
Chain of ELF4 (Q99607 whole entry): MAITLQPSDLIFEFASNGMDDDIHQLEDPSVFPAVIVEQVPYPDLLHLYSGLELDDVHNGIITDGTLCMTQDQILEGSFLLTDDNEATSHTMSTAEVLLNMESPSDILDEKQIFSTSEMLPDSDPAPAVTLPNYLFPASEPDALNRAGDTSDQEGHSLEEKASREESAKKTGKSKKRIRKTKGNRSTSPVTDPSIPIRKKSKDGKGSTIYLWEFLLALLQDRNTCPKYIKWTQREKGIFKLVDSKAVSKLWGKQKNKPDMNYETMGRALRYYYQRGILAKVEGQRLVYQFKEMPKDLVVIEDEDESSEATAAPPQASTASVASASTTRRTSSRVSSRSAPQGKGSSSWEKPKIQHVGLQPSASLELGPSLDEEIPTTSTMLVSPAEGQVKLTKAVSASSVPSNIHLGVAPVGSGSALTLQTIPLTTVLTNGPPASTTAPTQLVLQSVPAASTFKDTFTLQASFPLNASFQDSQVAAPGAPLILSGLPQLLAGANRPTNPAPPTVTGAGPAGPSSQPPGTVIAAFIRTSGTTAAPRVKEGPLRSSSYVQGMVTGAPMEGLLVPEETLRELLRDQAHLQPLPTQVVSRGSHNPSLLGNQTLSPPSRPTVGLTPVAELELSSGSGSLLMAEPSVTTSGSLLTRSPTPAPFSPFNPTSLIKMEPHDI
Chain of ELF1 (P32519 whole entry): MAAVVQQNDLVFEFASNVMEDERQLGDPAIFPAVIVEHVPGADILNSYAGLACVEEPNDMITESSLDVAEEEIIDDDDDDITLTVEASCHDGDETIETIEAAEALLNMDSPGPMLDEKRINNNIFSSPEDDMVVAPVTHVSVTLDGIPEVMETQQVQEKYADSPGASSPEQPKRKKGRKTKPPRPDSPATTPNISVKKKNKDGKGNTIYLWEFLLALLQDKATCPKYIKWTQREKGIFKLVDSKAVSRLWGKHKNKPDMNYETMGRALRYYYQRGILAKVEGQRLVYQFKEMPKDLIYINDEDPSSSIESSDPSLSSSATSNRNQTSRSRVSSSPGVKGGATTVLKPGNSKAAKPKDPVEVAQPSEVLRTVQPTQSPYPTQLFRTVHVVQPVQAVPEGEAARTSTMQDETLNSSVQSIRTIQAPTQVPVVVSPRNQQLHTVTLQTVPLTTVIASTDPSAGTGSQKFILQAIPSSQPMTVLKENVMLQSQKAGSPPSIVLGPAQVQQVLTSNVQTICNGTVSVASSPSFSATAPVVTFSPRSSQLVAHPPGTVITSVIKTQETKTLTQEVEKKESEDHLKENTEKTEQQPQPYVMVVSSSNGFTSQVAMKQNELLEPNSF
Chain of SPIB (Q01892 whole entry): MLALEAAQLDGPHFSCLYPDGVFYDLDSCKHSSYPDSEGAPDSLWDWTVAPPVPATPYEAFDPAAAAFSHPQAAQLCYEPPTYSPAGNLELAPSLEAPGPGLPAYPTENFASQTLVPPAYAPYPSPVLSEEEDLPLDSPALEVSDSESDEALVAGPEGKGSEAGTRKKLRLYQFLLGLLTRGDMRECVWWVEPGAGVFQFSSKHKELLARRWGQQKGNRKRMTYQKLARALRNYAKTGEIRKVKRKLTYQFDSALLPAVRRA

Turning to GACTAC, the binding signal is 1.17 fold enrichment (6-mer frequency, TF over GST control) with FLI1; 1.19 fold enrichment (6-mer frequency, TF over GST control) with ELK1; 1.15 fold enrichment (6-mer frequency, TF over GST control) in the assay with GABPA; 1.07 fold enrichment (6-mer frequency, TF over GST control) with ERG; 1.15 fold enrichment (6-mer frequency, TF over GST control) in the assay with ELF1; 1.12 fold enrichment (6-mer frequency, TF over GST control) with EHF. Moreover, the binding signal in the assay with SPI1 is 1.12 fold enrichment (6-mer frequency, TF over GST control); in the assay with SPIB, 1.19 fold enrichment (6-mer frequency, TF over GST control); with ELK3, 1.1 fold enrichment (6-mer frequency, TF over GST control); in the assay with FEV, 1.08 fold enrichment (6-mer frequency, TF over GST control); in the assay with ETV5, 1.15 fold enrichment (6-mer frequency, TF over GST control); in the assay with SPIC, 1.13 fold enrichment (6-mer frequency, TF over GST control). In addition, the binding signal with ELF4 was 1.11 fold enrichment (6-mer frequency, TF over GST control); in the assay with ELK4 it was 1.18 fold enrichment (6-mer frequency, TF over GST control); with ETV2, 1.22 fold enrichment (6-mer frequency, TF over GST control); with ELF3 it was 1.2 fold enrichment (6-mer frequency, TF over GST control); in the assay with ETV1, 1.17 fold enrichment (6-mer frequency, TF over GST control).
On to CCACCC, for which the binding signal with FLI1 is 1.17 fold enrichment (6-mer frequency, TF over GST control); with ELK1 it was 1.28 fold enrichment (6-mer frequency, TF over GST control); in the assay with GABPA, 1.28 fold enrichment (6-mer frequency, TF over GST control); with ERG, 1.21 fold enrichment (6-mer frequency, TF over GST control); with ELF1, 1.23 fold enrichment (6-mer frequency, TF over GST control); with EHF it was 1.31 fold enrichment (6-mer frequency, TF over GST control). For the same sequence, the binding signal in the assay with SPI1 was 1.22 fold enrichment (6-mer frequency, TF over GST control); with SPIB, 1.31 fold enrichment (6-mer frequency, TF over GST control); in the assay with ELK3, 1.23 fold enrichment (6-mer frequency, TF over GST control); in the assay with FEV, 1.17 fold enrichment (6-mer frequency, TF over GST control); in the assay with ETV5, 1.25 fold enrichment (6-mer frequency, TF over GST control); with SPIC, 1.21 fold enrichment (6-mer frequency, TF over GST control). Besides, the binding signal with ELF4 was 1.32 fold enrichment (6-mer frequency, TF over GST control); with ELK4, 1.38 fold enrichment (6-mer frequency, TF over GST control); in the assay with ETV2, 1.3 fold enrichment (6-mer frequency, TF over GST control); with ELF3 it was 1.37 fold enrichment (6-mer frequency, TF over GST control); with ETV1, 1.16 fold enrichment (6-mer frequency, TF over GST control).
